Our source for the growth values is PubChem BioAssay (NCI).

Holding throughout (assay): NCI-60 one-dose screen, 48 h (100 = growth as untreated, 0 = no growth, -100 = all killed)
Common to all, as to conditions: 10 µM

The subject of test [1] is EKVX NSCLC.
For test [2], the system named is SN12C renal.
Test [3] concerns UO-31 renal.
Test [4] concerns TK-10 renal.
Test [5] deals with ACHN renal.
For test [6], the system named is CAKI-1 renal.
In test [7] the test system is A498 renal.
Test [8] concerns CCRF-CEM leukemia.
Test [9] relates to MOLT-4 leukemia.
Test [10] concerns SR leukemia.

This is part of a sample that, as a whole, favours compounds with a hit. Of some 83,000 tested, about 20% had one in any assay.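 Negative percent growth values reflect cell death: -40 means 40% of the cells present at the start died, and -100 means all died.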 Values without a mark were called inactive. Active and inactive are the calls of the source. The calls were made as follows: active = growth percent below 10; inactive = the rest.

Consider `COc1ccc(NC(=O)Cc2nc3nc4sc(C)c(C)c4c(=O)n3[nH]2)cc1`, for which the growth is 93.1% in [1]; 106% in test [2]; 83.1% in [3]; 115% in [4]; 107% in test [5]; 98% in test [6]. Moreover, the growth in test [7] is 122%; in [8] it was 90.4%; in test [9], 99.4%; in test [10] it was 99.1%.

`COc1cc(-c2cc(C(=O)N3CCN(C(=O)c4ccccc4NCc4cccs4)CC3)nc3cc(-c4ccccc4)nn23)cc(OC)c1OC`: the growth in [1] was 94.4%; in [2], 87.5%; in test [3], 39.8%; in test [4], 70.1%; in test [5], 73.9%; in [6], 55.2%. In addition, the growth is 74.2% in test [7], 73.9% in [8], 79.3% in test [9] and 23% in test [10].

For the compound `O=C(CC(NC(=O)OCc1ccccc1)C(=O)OCc1ccccc1)OCc1ccccc1` (stereo not drawn), the growth is 95.7% in test [1]; 102% in test [2]; 103% in [3]; 97.6% in [4]; 104% in test [5]; 99.3% in [6]. Besides, the growth is 68.1% in test [7], 47.5% in test [8], 115% in test [9] and 99.3% in test [10].

Regarding `CCN(CC)CCOc1nc2ccccc2c2c1-c1ccc(OC)cc1C2=O`, the growth in test [1] was 16%; in [2], 18.1%; in [3], -53.3% (active); in [4], -1.29% (active); in [5], -6.81% (active); in test [6] it was -28.6% (active). Besides, the growth in test [7] was 39.9%; in test [8], 4.01% (active); in test [9], -2.16% (active); in test [10] it was -8.96% (active).

Regarding `Nc1ncn(C2OC(CO)C(O)C2O)c(=O)n1` (stereo not drawn), the growth in [1] is 44.9%; in [2], 17.4%; in test [3], 0.167% (active); in test [4], 4.79% (active); in test [5] it was -21.7% (active); in test [6], -2.03% (active). The growth was 19% in [7], -7.84% (active) in [8], 0.695% (active) in test [9] and -1.52% (active) in test [10].

Take `Cc1ccc(-c2nc(/C=C3/C(=O)N(C)c4ccc(F)cc43)c3ccccn23)cc1`: the growth was 98.1% in [1]; 96.1% in test [2]; 85.8% in test [3]; 128% in test [4]; 88.5% in [5]; 105% in test [6]. Besides, the growth is 95.9% in [7], 111% in test [8], 100% in test [9] and 97.5% in test [10].

For the compound `CN(C)C(=S)N/N=C\C=N/NC(=S)N(C)C`, the growth in [1] is 38.8%; in test [2] it was 88.4%; in [3] it was 31.7%; in [4], 96.5%; in [5], 80%; in [6], 74.1%. For the same compound, the growth in [7] was 89%; in test [8], 22.6%; in [9], 10%; in test [10], 35.4%.

Consider `COc1cc(-c2nnc(-c3c(-c4ccc(F)cc4)nc4ccccn34)o2)cc(OC)c1OC`, for which the growth in test [1] was 97%; in test [2] it was 68.2%; in test [3], 62.9%; in test [4], 89.7%; in [5], 51.8%; in test [6], 91.3%. Besides, the growth in test [7] was 62.7%; in test [8], 89.1%; in test [9], 89.6%; in test [10], 25.3%.

Regarding `CCCCN(CCCC)CCCCCCCCC(O)c1cc2ccccc2c2ccccc12` (stereo not drawn), the growth in test [1] was 60.4%; in test [2], 64.9%; in test [3], 52.3%; in test [4] it was 79%; in test [5], 59.9%; in test [6], 71.9%. In addition, the growth in test [7] is 46%; in [8] it was 37.4%; in test [9], 39%; in test [10], 37.6%.

As for `CCCN(CCC)CCC(O)c1cc2c(c3ccccc13)CCCC2` (stereo not drawn), the growth was 87.9% in test [1]; 82% in [2]; 71.4% in [3]; 101% in [4]; 86.9% in [5]; 96.1% in [6]. Further, the growth in test [7] is 74.4%; in [8], 93.8%; in [9] it was 92.9%; in test [10], 75.3%.

For `Oc1[nH]c2ccc(Cl)cc2c1/C=c1/ccc2c(c1)N=C(c1cccs1)N=2`, the growth is 66.3% in [1]; 54.9% in test [2]; 72.7% in test [3]; 81.5% in [4]; 58% in test [5]; 52.6% in [6]. Also, the growth in [7] was 44.6%; in [8], 31.9%; in test [9], 42.3%; in [10], 37%.

On to `N#Cc1c(C#N)c(SSc2c(C#N)c(C#N)c(N)n2-c2ccccc2)n(-c2ccccc2)c1N`, for which the growth in test [1] was 107%; in test [2], 99.3%; in test [3], 81.2%; in test [4] it was 107%; in test [5], 101%; in [6], 118%. The growth in [7] was 92.1%; in test [8], 126%; in test [9], 106%; in [10], 106%.

On to `COc1ccc(N2C(=O)C3c4[nH]c5ccc(OCc6ccccc6)cc5c4C4CCC(C(C)C)CC4C3C2=O)cc1` (stereo not drawn), for which the growth in test [1] was 115%; in test [2], 103%; in [3], 91.7%; in test [4], 116%; in [5] it was 3.44% (active); in test [6] it was 94%. Also, the growth was 105% in test [7], 71.9% in [8], 30.8% in test [9] and 64.6% in test [10].

Regarding `O=C(Nc1nc2ccc(F)cc2s1)c1cc(-c2ccc(F)cc2)n2nc(-c3ccccc3)cc2n1`, the growth is 84.1% in test [1]; 87.5% in test [2]; 98.2% in test [3]; 113% in test [4]; 107% in test [5]; 85.6% in test [6]. Besides, the growth in [7] was 124%; in test [8], 74.5%; in [9], 99.7%; in test [10], 35%.

Turning to `CN(C)CCOc1nc2ccccc2c2c1-c1ccc(Cl)cc1C2=O`, the growth in test [1] is -1.93% (active); in test [2] it was 11.3%; in test [3], -33.1% (active); in test [4] it was -16.4% (active); in test [5], 10.1%; in test [6] it was -13.7% (active). Moreover, the growth was 25.2% in test [7], 2.75% (active) in [8], 1.17% (active) in test [9] and -6.41% (active) in [10].

For the compound `O=C1OCC2=C1C(c1cccc(Cl)c1)c1cc3c(cc1N2CCO)OCO3` (stereo not drawn), the growth was 56.6% in test [1]; 42.9% in [2]; 45.1% in test [3]; 58.2% in test [4]; 46.3% in [5]; 39.6% in [6]. Further, the growth in [7] was -7.88% (active); in [8], 9.39% (active); in test [9], 26.4%; in test [10], 32.5%.

As to `CN(C)CC(O)c1ccc2cc(Br)c3ccccc3c2c1` (stereo not drawn), the growth in test [1] was 58.5%; in test [2], 53.9%; in [3], 57.6%; in test [4] it was 81.8%; in [5], 17.2%; in test [6] it was 73.1%. Further, the growth in test [7] is 23.9%; in test [8] it was 57.9%; in [9], 31%; in test [10], 4.67% (active).

Consider `Cc1nc2oc3ccccc3c(=O)c2cc1C(=O)NCc1ccccc1`, for which the growth in test [1] is 69.3%; in test [2], 99%; in test [3], 63.3%; in test [4] it was 87.6%; in test [5], 63.3%; in test [6], 52%. Also, the growth in test [7] was 92.5%; in [8], 76.9%; in test [9] it was 66.7%; in [10] it was 69.7%.

Take `COc1ccc2c(c1)-c1c(c3cc(OC)ccc3n(CCN(C)C)c1=O)C2=O`: the growth in [1] is 34.5%; in test [2], 24.6%; in [3] it was -24.7% (active); in test [4] it was -2.26% (active); in test [5], 8.27% (active); in test [6], 1.94% (active). In addition, the growth in [7] was 48.6%; in [8] it was 3.78% (active); in [9], 1.5% (active); in [10] it was -12.4% (active).

Turning to `Cc1cc(C)c(CCc2cc(C)c(C)cc2C)cc1C`, the growth is 102% in [1]; 107% in test [2]; 92.2% in [3]; 117% in test [4]; 112% in test [5]; 94.1% in test [6]. Moreover, the growth in [7] is 98.7%; in [8] it was 93%; in [9], 90.5%; in test [10], 90.4%.

With `Clc1cccc(-c2nc(-c3cccs3)no2)c1`, the growth in test [1] is 85.4%; in [2], 97.1%; in test [3], 74.1%; in test [4], 110%; in test [5] it was 96.3%; in [6], 103%. For the same compound, the growth is 93.1% in test [7], 78.3% in [8], 86.3% in test [9] and 85.7% in test [10].

For the compound `CC(C)=CCc1ccc(O)c(=O)cc1C(C)C`, the growth in [1] is 13.8%; in test [2], 25%; in [3] it was -10.4% (active); in [4], 18.3%; in [5] it was 24.8%; in test [6], -8.29% (active). The growth is 52.6% in test [7], 9.68% (active) in test [8] and 5.25% (active) in test [10].

For `CCc1ccc2c(c1)N(CCO)C1=C(C(=O)OC1)C2c1ccccc1` (stereo not drawn), the growth in test [1] was 104%; in test [2], 105%; in [3], 88.9%; in test [4], 91.8%; in test [5], 88.6%; in test [6] it was 101%. The growth in [7] is 73.4%; in test [8] it was 91.9%; in test [9], 83%; in [10], 63.6%.

For `Cc1cccc2c(NCCN(C)C)c3cccc(C(=O)NCCN(C)C)c3nc12`, the growth in test [1] is 19.4%; in test [2], 15.9%; in test [3], -67.6% (active); in test [4], -15.9% (active); in test [5], -44.6% (active); in [6], 6.76% (active). The growth in test [7] was 33.8%; in test [8], 3.77% (active); in test [9], 1.96% (active); in test [10], -14.7% (active).

Turning to `CC[C@H]1CCC/C=C/[C@@H]2C[C@H](O)C[C@H]2[C@H](O)/C=C/C(=O)O1`, the growth is -1.36% (active) in [1]; 3.46% (active) in test [2]; -9.94% (active) in [3]; -48% (active) in [4]; 0.373% (active) in [5]; -0.599% (active) in test [6]. The growth was -45.3% (active) in test [7], 7.71% (active) in test [8], 0.81% (active) in test [9] and 2.29% (active) in test [10].

Turning to `COc1ccc2c(c1)C(=O)c1c-2c(=O)n(CCCN(C)C)c2cc(OC)c(OC)cc12`, the growth in [1] was 113%; in [2], 53.1%; in test [3] it was 64.6%; in test [4], 102%; in test [5], 31.9%; in test [6] it was 10.6%. In addition, the growth in [7] is 85.5%; in test [8], 15.4%; in test [10] it was 1.53% (active).

On to `C=C(Cl)[C@@](Cl)(CBr)CC[C@@H](Br)C(C)(C)Cl`, for which the growth was -79% (active) in [1]; 72% in test [2]; -96.8% (active) in [3]; -98.9% (active) in test [4]; -99.4% (active) in test [5]; -98.7% (active) in test [6]. Also, the growth in test [7] is 99.3%; in test [8] it was 94.3%; in test [9], 81.1%; in [10], 75.6%.

On to `CCN(CC)CCCC(C)Nc1ccc2ccc(Cl)cc2n1` (stereo not drawn), for which the growth is 103% in test [1]; 88.8% in test [2]; 85.8% in test [3]; 100% in [4]; 98.5% in [5]; 104% in [6]. Moreover, the growth in test [7] is 92.3%; in test [8] it was 102%; in [9], 96.5%; in [10], 96.4%.
